This is an account of results in PubChem BioAssay (Tox21).

Results filed as inconclusive are left out. A number with no mark means an inactive call. Calls follow the shape of the dose curve; as a rule, active = well fitted cell-killing curve with a large enough effect in the repeat runs; inconclusive = weak or mixed curves, or effect the other way; inactive = flat fitted curve, though single readings scatter.
% is scaled to controls: 0 for no effect and ±100 for the full control effect.

A short description of the assay: qHTS assay to identify small molecule antagonists of the androgen receptor (AR) signaling pathway using the MDA cell line in the presence of 0.5 nM R1881 - cell viability counter screen (AID 1259242). Also: nearly all actives have a fitted effect of over 45% in size. The following applies: MDA-kb2 viability, CellTiter-Fluor protease fluorescence, 16 h; series mostly up to 92.4 µM; viability change, negative = cytotoxic: at the top concentration. An excerpt: U.S. Tox21 Program National Center for Advancing Translational Sciences [NCATS] NIH Chemical Genomics Center [NCGC] U.S. Environmental Protection Agency [EPA] National Institutes of Environmental Health Sciences [NIEHS] National Toxicology Program [NTP] U.S. Food and Drug Administration [FDA] Tox21 Assay Overview: Androgen receptor (AR) is an important member of the nuclear receptor family. Its signaling plays a critical role in AR-dependent prostate cancer and other androgen related diseases. Considerable attention has been given in the past decades to develop methods to study and screen for the environmental chemicals that have the potential to interfere with metabolic homeostasis, reproduction, developmental and behavioral functions. Therefore AR binding assay for screening androgen antagonists can be used to identify potential endocrine disruptors. MDA-kb2 cells (from ATCC, deposited by Wilson et al.) were used to screen for AR inhibitors against Tox21 compound libraries. These cells are human breast carcinoma cells that were stably transfected with a luciferase reporter gene under control of the MMTV promoter that contains response elements for both androgen receptor (AR) and glucocorticoid receptor (GR). The current screening for identification of AR inhibitors against Tox21 libraries used lower concentration of (0.5 nM) R1881 as a stimulator. The cytotoxicity of the Tox21 compound libraries against MDA-kb2 cell line was tested by measuring live-cell protease activity using CellTiter-Fluor assay in the same wells.
Tox21 Assay Protocol Summary: MDA-kb2 cells (cells cultured without CO2) were dispensed at 3,000 cells/well in 4 uL of culture medium into white wall/solid-bottom 1536-well plates (Corning Life Sciences, Corning, NY) using a Multidrop Combi (ThermoFisher Scientific, Waltham, MA) dispenser. After the assay plates were incubated at a 37C and 0% CO2 for 5 hr, 23 nL of compounds dissolved in DMSO, positive controls or DMSO only was transferred to the assay plate by a Pintool station (Kalypsys, San Diego, CA). The transfer of compounds was followed by the addition of 1 uL of 0.5 nM (final concentration) agonist (R1881)/culture medium using a Flying Reagent Dispenser (FRD, Aurora Discovery, San Diego, CA). The plates were incubated at 37C and 0% CO2 for 16 hr. For cytotoxicity assay, 1 uL of CellTiter-Fluor reagent (Promega Corporation, Madison, WI) was added to each well using the FRD and after 30 min incubation at 37C and 0% CO2, The fluorescence intensity was measured using ViewLux plate reader (PerkinElmer, Shelton, CT).
(In general: Quantitative high-throughput screening tests each substance at several concentrations.)
With `CC1(C)CC(O)CC(C)(C)N1[O]`, the “viability change, negative = cytotoxic” value is 3.01%.

For `CCCCCCCCCCCCSCCOCCO`, the “viability change, negative = cytotoxic” value was 1.17% [at 42.5 µM]. Then `N#C[C@@H]1CC(F)(F)CN1C(=O)CNC1CC2CCC(C1)N2c1ncccn1` (stereo not given in full), with 0.81%; and `C=CC(=O)OCCCCCCCCCC`, with 2.01%. As for `Cc1cc(N)n(-c2ccccc2)n1`, the “viability change, negative = cytotoxic” value was 5.61%. Under `O=c1c2ccccc2oc2ccccc12` stands 0.982%. With `O=c1[nH][nH]c2ccccc12`, the “viability change, negative = cytotoxic” value was -7.75%. `CO[C@@H]1[C@@H](O[C@@H]2O[C@H](C)[C@@H](O[C@H]3C[C@@](C)(O)[C@@H](O)[C@H](C)O3)[C@H](N(C)C)[C@H]2O)[C@@H](CC=O)C[C@@H](C)[C@@H](O[C@@H]2CC[C@H](N(C)C)[C@@H](C)O2)/C=C/C=C/C[C@@H](C)OC(=O)C[C@H]1OC(C)=O`: the “viability change, negative = cytotoxic” value was -6.61% [at 42.5 µM]. In the case of `O=C(O)c1ccccc1-n1cc(C(=O)O)c(=O)c2cc(Nc3c(F)cc(F)cc3Cl)c(Cl)cc21`, the “viability change, negative = cytotoxic” value was -2.5%. Turning to `O=C1CCCN1CCO`, the “viability change, negative = cytotoxic” value was -10.6%. `CC(CC(C#N)(c1ccccc1)C(C)C)N(C)C` (stereo not given): the “viability change, negative = cytotoxic” value is 0.527% [at 42.5 µM]. Regarding `CCC(=O)O[C@]1(C(=O)COC)[C@@H](C)C[C@H]2[C@@H]3CCC4=CC(=O)C=C[C@]4(C)C3(F)[C@@H](O)C[C@@]21C` (stereo not given in full), the “viability change, negative = cytotoxic” value is 2.09% [at 42.5 µM]. On to `Nc1ccc(-c2ccc(F)cc2)cc1`, for which the “viability change, negative = cytotoxic” value was 5.94%. As to `Cc1cc(SC2=C(O)C[C@@](CCc3ccc(N)cc3)(C(C)C)OC2=O)c(C(C)(C)C)cc1CO`, the “viability change, negative = cytotoxic” value is 3.13%.

For `CC(C)(C)c1ccc(CCC=O)cc1`, the “viability change, negative = cytotoxic” value is 3.81%.

`CC(COc1ccccc1)NC(C)C(O)c1ccc(O)cc1` (stereo not given): the “viability change, negative = cytotoxic” value is 2.13% [at 42.5 µM]. As for `Cc1nc(C)c(C)nc1C`, the “viability change, negative = cytotoxic” value is -5.29%.

Regarding `C[C@H]1C[C@H]2[C@@H]3CCC4=CC(=O)C=C[C@]4(C)[C@@]3(F)[C@@H](O)C[C@]2(C)[C@@]1(O)C(=O)COP(=O)(O)O`, the “viability change, negative = cytotoxic” value is 0.573%. For `O=C(N[C@@H](Cc1ccccc1)[C@@H](O)C(=O)N1C[C@@H](O)[C@@H](O)C1)c1cc2cc(Cl)ccc2[nH]1`, the “viability change, negative = cytotoxic” value was 3.04%. Consider `CC(O)CN` (stereo not given), for which the “viability change, negative = cytotoxic” value is -0.44%.

In the case of `COc1ccc(C(=O)Nc2ccccc2)cc1[N+](=O)[O-]`, the “viability change, negative = cytotoxic” value was -4.35%. With `C=C(C)C(=O)OCCCCCCCCCCOC(=O)C(=C)C`, the “viability change, negative = cytotoxic” value was 2.76%. `CCCN(C1CCN(C(=O)C2CCNCC2)CC1)[C@@H]1CCc2ccc(OC)cc2C1`: the “viability change, negative = cytotoxic” value was -15.9%. Turning to `COC=O`, the viability change, negative = cytotoxic is 2.17% [at 8.39 µM]. On to `c1ccc(-c2ccc(-c3ccccc3)cc2)cc1`, for which the viability change, negative = cytotoxic was 1.4% [at 19 µM]. Under `CCC[Si](OC)(OC)OC` stands 3.28%; under `CC(C)(Cc1c[nH]c2ccccc12)NCC(O)COc1ccccc1C#N` (stereo not given), -4.42% [at 42.5 µM]. Regarding `CCCCC(CC)COCCC#N` (stereo not given), the “viability change, negative = cytotoxic” value was 2.02%. In the case of `O=C(c1ccco1)N1CCNCC1`, the “viability change, negative = cytotoxic” value was 1.62% [at 42.5 µM].

On to `Nc1ccc(C(=O)Oc2ccccc2)c(O)c1`, for which the “viability change, negative = cytotoxic” value was 0.314% [at 42.5 µM]. Consider `CCOc1ccc(NC(C)=O)cc1N`, for which the “viability change, negative = cytotoxic” value is 0.611%. As for `CC/C=C/CCO`, the “viability change, negative = cytotoxic” value is -4.51%. On to `OCCCO`, for which the “viability change, negative = cytotoxic” value was 1.96%. Regarding `COc1cc(C)c(Cc2cnc(N)nc2N)cc1OC`, the “viability change, negative = cytotoxic” value is 2.4% [at 42.5 µM].

Turning to `CC1(C)[C@@H]2CC[C@]3(C2)[C@@H]1C(=O)CCC3(C)C`, the “viability change, negative = cytotoxic” value was 1.46%. Regarding `OCCc1ccncc1`, the “viability change, negative = cytotoxic” value was -2.17%.

On to `NCCOCCOCCN`, for which the “viability change, negative = cytotoxic” value was -7.22%. Take `C1CCN(CN2CCCCC2)CC1`: the “viability change, negative = cytotoxic” value is 4.11%. For `CC[C@H](NC(C)C)[C@H](O)c1ccc(O)c2[nH]c(=O)ccc12`, the “viability change, negative = cytotoxic” value was -1.07% [at 42.5 µM]. Regarding `CCCCCCCCC(=O)OCC(C)OC(=O)CCCCCCCC` (stereo not given), the “viability change, negative = cytotoxic” value is 4.06%.
